Bfl-1 A1 inh: inhibitors of the anti-apoptotic protein A1, read as caspase activation; MEF A1-2A-BIM cells, Caspase-Glo 3/7 luminescence, 3 h; percent of clofoctol response, vehicle zero; caspase activation, % (no concentration beside the values); actives 0.066% (n = 330,000); AID 2462;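 active = over half of replicate activation scores above 10%, or exactly half above 10 with the replicate mean above 10; inconclusive = replicate mean below 10 yet half the replicates above 10; inactive = over half of replicates below 10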
Efflux pump mplx: blocks antifungal efflux pumps in multiplex yeast assay. S. cerevisiae Candida pump triplex, Nile Red efflux. inhibition, % at 10 µM. actives 0.44% (n = 330,000);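 active = plate passing quality check with inhibition over a set limit, or well fluorescence over plate mean plus 4 SD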;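 also: Nile Red retained in pooled yeast measured as flow cytometry median fluorescence; 0% = buffer negative control and 100% = Enniatin B positive control; higher means more Nile Red kept so more efflux inhibition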
SUMO Mot1 rescue: blocks SUMOylation pathway, rescuing yeast Mot1-301 growth | AID 2716 | actives 1% (n = 320,000) | S. cerevisiae Mot1-301 growth rescue, ATP luminescence, 38.5C; percent above DMSO median, 100 means doubled | growth rescue, % at 18.8 µM;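 active = every valid replicate shows activation above 250% relative to neutral control wells; inactive = the rest, any valid replicate at or below 250%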;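 also: OY570 slx delta 5 strain wells were the positive control but not used for scaling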
AHR act: human AHR activation | activation, % at 5 µM | AID 2796 | actives 2.5% (n = 320,000) | P35869 | AHR-responsive luciferase reporter cells, luminescence; in the data active = activation above about 47%;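 also: 0% = vehicle wells and 100% = reference agonist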
Target sequence (P35869 whole entry, looked up): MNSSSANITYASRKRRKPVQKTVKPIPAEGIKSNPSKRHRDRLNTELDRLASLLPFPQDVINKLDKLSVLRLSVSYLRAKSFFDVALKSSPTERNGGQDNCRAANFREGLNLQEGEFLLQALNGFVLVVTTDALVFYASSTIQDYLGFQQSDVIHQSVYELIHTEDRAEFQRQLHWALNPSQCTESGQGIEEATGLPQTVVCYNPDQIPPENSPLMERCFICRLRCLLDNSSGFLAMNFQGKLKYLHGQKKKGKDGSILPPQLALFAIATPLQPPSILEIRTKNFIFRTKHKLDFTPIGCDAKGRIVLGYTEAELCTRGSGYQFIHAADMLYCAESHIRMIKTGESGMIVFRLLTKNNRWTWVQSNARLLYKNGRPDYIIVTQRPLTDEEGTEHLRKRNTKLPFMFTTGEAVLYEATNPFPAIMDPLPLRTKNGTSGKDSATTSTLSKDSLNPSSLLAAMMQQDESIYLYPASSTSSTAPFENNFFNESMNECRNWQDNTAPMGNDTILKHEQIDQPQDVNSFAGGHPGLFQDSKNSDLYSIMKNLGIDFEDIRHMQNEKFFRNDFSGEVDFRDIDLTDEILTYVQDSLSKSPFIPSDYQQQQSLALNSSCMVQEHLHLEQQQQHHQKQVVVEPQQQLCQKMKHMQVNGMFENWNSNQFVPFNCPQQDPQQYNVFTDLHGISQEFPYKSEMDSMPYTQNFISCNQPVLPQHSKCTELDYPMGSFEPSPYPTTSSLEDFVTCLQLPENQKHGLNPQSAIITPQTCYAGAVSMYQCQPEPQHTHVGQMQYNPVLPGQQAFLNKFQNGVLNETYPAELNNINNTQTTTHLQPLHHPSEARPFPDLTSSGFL
VLA-4 inh: inhibition in a human VLA-4 binding assay | P13612 | inhibition, % (about 7 µM as worked out from the volumes in the protocol) | VLA-4 expressing cells, ligand binding flow cytometry | actives 0.2% (n = 330,000); in the data active = inhibition above about 50%
ALR inh: human ALR oxidase inhibition via reduced H2O2 | P55789 | purified ALR, DTT oxidation, H2O2 HRP-luminol luminescence | inhibition, % (test concentration not listed) | actives 3.8% (n = 290,000);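 active = mean replicate inhibition above about 79%, with every replicate also reaching it, limit read from the data; inconclusive = only one of the two criteria met; inactive = mean below limit and not every replicate reaching it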
* marks the source's active call; other numbers are inactive results; ? = inconclusive; nt = no result given. Shown are actives, neighbours in structure and some others; about 7.2% of the full set was active somewhere.

SMILES	Bfl-1 A1 inh	Efflux pump mplx	SUMO Mot1 rescue	AHR act	VLA-4 inh	ALR inh
CCc1ccc(N2CC(C(=O)OC)CC2=O)cc1 (stereo not given)	0	0	14	0	17	-2
CCOc1cc(C2NC(=O)CCC2[N+](=O)[O-])cc(Br)c1OC (stereo not given)	0	0	0	-1	9	5
c1ccc2sc(NN=C3CCCCCC3)nc2c1	-8	1	0	51*	-4	4
CCS(=O)(=O)N1CCC(c2nc3ccccc3[nH]2)CC1	2	0	-1	4	1	-6
O=C(O)CS(=O)CC(=O)Nc1cccc(C(F)(F)F)c1 (stereo not given)	-1	0	5	-6	-4	99*
COc1ccc(OC)c(NC(=O)COC(=O)CCS(=O)(=O)c2ccc(Cl)cc2)c1	1	0	2	3	12	5
COC(=O)c1c(-c2cccs2)csc1NC(=O)c1cccnc1	1	1	nt	-3	-1	8
Cc1cc(C(=O)O)ccc1-n1c(C)ccc1C	-1	0	0	-4	-10	19
NC(=O)c1ccccc1N1CCCCC1	-1	0	3	0	7	4
CCN(CC)C(=O)CSc1nnc2cc(C)c3ccccc3n12	0	0	8	52*	9	-5
COc1ccccc1C1CC(c2cccs2)=NN1C(=O)CCC(=O)O (stereo not given)	0	0	9	6	-6	-5
C/C(=N\NC(=O)Cc1c(C)[nH][nH]c1=O)c1cccc(Br)c1	0	0	18	0	2	nt
Cc1c(NC(NC(=O)CC(C)C)C(Cl)(Cl)Cl)c(=O)n(-c2ccccc2)n1C (stereo not given)	-1	0	-13	0	3	63
O=C(O)CCc1ccc(-c2cccs2)n1NC(=O)c1ccc(O)cc1	-1	0	-31	1	3	21
CC(C)N1C(=O)CC(Nc2ccc(N3CCOCC3)cc2)C1=O (stereo not given)	-1	0	11	35	0	99*
COc1ccccc1NC(=O)Nc1nc(CC(=O)Nc2ccc(F)c(F)c2)cs1	1	0	-2	52*	-1	0
CCN(CC)C(=O)c1sc(NC(=O)c2cccc([N+](=O)[O-])c2)c(C#N)c1C	0	0	-14	-1	8	14
CCOC(=O)N1CCN(S(=O)(=O)c2ccc(C(=O)NNc3nc4ccc(Cl)cc4s3)cc2)CC1	0	0	-9	19	4	98*
O=[N+]([O-])c1cccc(S(=O)(=O)N/N=C/c2ccc(O)cc2)c1	0	0	-2	1	19	93*
c1ccc2c(N3CCOCC3)nc(-c3ccncc3)nc2c1	0	0	1	20	10	0
CCCOc1ccc(C(C)=O)cc1CSc1nc(O)cc(=O)[nH]1	1	0	19	0	-2	99*
CC(=O)NNc1nc(-c2ccc(C)cc2)cs1	0	0	8	17	16	83*
COC(=O)c1ccc(C(=O)Nc2ccc(N)cc2N)cc1	-2	0	45	2	-18	92*
O=C1C=C(/C=C/c2ccccc2)C[C@@H](c2ccc3c(c2)OCO3)C1	0	1	6	36	0	-1
Clc1ccccc1CSc1cc2c(nn1)-c1ccccc1CC2	0	0	7	72*	35	-19
SMILES	Bfl-1 A1 inh	Efflux pump mplx	SUMO Mot1 rescue	AHR act	VLA-4 inh	ALR inh
Cc1ccc(C)c(N(C)C(=O)c2cc3c(=O)[nH]c4ccc(C)cc4c3s2)c1	1	0	5	21	4	-15
COc1cccc(C2Nc3ccccc3C(=O)N2O)c1O (stereo not given)	-1	0	13	-2	7	87*
COc1ccccc1/C=C/C=N/NC(=O)CCn1nnc2ccccc21	0	0	-3	66*	-4	-11
Cc1ccc(-c2csc(NC(=O)c3ccc(Br)cc3)c2C(=O)O)cc1	-4	0	6	1	10	-2
CCC1CN(C(=O)N2CCC(C(=O)NCc3cccc(F)c3)CC2)c2ccccc2O1 (stereo not given)	0	0	-12	3	12	-17
Oc1ccc(-c2ccccc2)cc1CN1CCCCCC1	2	0	341*	9	8	27
CO/N=C/c1ccc(N2CCCC2)c([N+](=O)[O-])c1	1	0	15	1	2	nt
CC(C)N(C(=O)COC(=O)c1cncc(Br)c1)C(C)C	0	0	2	-1	8	-2
Fc1ccc(Br)cc1C1C=C(c2ccc(Br)s2)Nc2ncnn21 (stereo not given)	0	0	-6	4	-4	88*
CN(C)c1ccccc1C(=O)N1CCCC(Nc2ccc(F)cc2)C1 (stereo not given)	0	0	-4	0	13	99*
CC(C)Cc1csc(NC(=O)c2ccccc2Cl)c1C(=O)O	-1	0	-13	0	2	96*
CCCCc1ccc(NC(=O)CSc2nc(=O)n(CCN(CC)CC)c3c2CCC3)cc1	0	0	-5	0	13	-390
O=C(COC(=O)COc1ccc(Cl)cc1)NCCNC(=O)COC(=O)COc1ccc(Cl)cc1	0	0	-4	0	-9	nt
Cc1[nH]n(C(N)=S)c(=O)c1N=Nc1cc(-c2ccc(Br)cc2)[nH]n1	0	0	-18	55*	29	99*
Oc1c(Br)cc(Br)cc1/C=N/c1nccs1	0	0	131	2	14	1
Cn1c(SCC(=O)N2CCCCC2)nc2c([nH]c3ccccc32)c1=O	1	0	-3	45	-18	0
Cn1ccnc1SCC(=O)Nc1sccc1C#N	0	0	-10	51*	4	5
COC(=O)C(CSCc1ccccc1)NC(=O)CSc1nc(N)cc(=O)[nH]1 (stereo not given)	1	0	-17	4	0	-2
CN(C)c1ccc(/C=N/NC(=O)c2ccnn2C)cc1	1	0	3	41	18	99*
Cc1nnc(SCC(=O)Nc2ccc(N3CCOCC3)cc2)n1Cc1ccccc1	0	0	6	4	-13	99*
CCCCCn1cnc2c(sc3nc4c(cc32)CSC(C)(C)C4)c1=O	-2	0	-1	13	12	-3
Cc1cc(C)c(NC(=O)Nc2ccc3c(c2)OCO3)c(C)c1	0	0	15	51*	3	-4
Cc1cccc(C(=O)Nc2cccc(NC(=O)c3ccccc3)c2)c1	-2	0	16	20	20	-4
COc1ccccc1CNC(=O)c1ccc(NC(=O)CC2SC(N3CCCC3)=NC2=O)cc1 (stereo not given)	1	0	7	1	14	1
CN(C)c1ccc(/C=N/NC(=O)c2ccn(C)n2)cc1	-3	0	-13	29	2	94*
COc1ccc(NC(=S)Nc2cc(C)cc(C)n2)cc1OC	0	0	32	11	10	-8
O=S(=O)(Nc1cccc(S(=O)(=O)N2CCCC2)c1)c1ccc(Cl)cc1	-1	0	23	0	7	-2
